Assay [1] relates to RPS6KA5(Kin.Dom.2-C-terminal).
Assay [2] deals with T1, RSK1(Kin.Dom.2-C-terminal).
T1 construct: gene RPS6KA1

Assay [3] has as its system T2, RSK2(Kin.Dom.2-C-terminal).
T2 construct: gene RPS6KA3

Assay [4] concerns T3, RSK3(Kin.Dom.2-C-terminal).
T3 construct: gene RPS6KA2

For a further assay, the system named is T4, SNARK.
T4 construct: gene NUAK2
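Note: kd values determined as follow-up on hits from a single-replicate KINOMEscan panel screen.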

A word on the Kd: it is the concentration at which binding is half-saturated. Higher therefore signals a looser complex. On to `Cc1cccc(-c2cc(Nc3ccncc3)c3ccccc3n2)n1` [GSK223675], for which the equilibrium dissociation constant (Kd) in assay [1] is above 10 µM.

For the molecule `Cc1ccccc1-n1cnc2c(N)ncnc21` [SKF-97510], in assay [2], the Kd was above 10 µM.

`Nc1nc(-c2nccs2)c(-c2ccnc3ccccc23)s1` [GW693542] yielded a Kd in assay [3] above 10 µM.

In assay [4], `CS(=O)(=O)c1ccc(-c2c(-c3ncn[nH]3)sc(N3CCOCC3)c2C#N)cc1` came in with a dissociation constant (Kd) above 10 µM.

`COc1cc2ncn(-c3cc(OCC4CCCO4)c(C(N)=O)s3)c2cc1OC` (centres unmarked) [GSK204607] returned a dissociation constant (Kd) with SIK2 above 10 µM.

Molecule `CC1=C(C(=O)Nc2cc3cn[nH]c3cc2F)C(c2ccc(C(F)(F)F)cc2)CC(=O)N1` (centres unmarked) [GSK429286] showed a Kd in the assay with SNARK of 0.47 µM.

`Cn1cncc1-c1ccc2ncnc(Nc3ccc(OCc4ccccc4)cc3)c2c1` [GW320571] gave a Kd in the assay with SNRK of 8.7 µM.

Regarding `Nc1ncnc2[nH]c(-c3ccccc3)nc12` [AH5015], the Kd with SNRK is above 10 µM.
